# High-throughput results: PubChem, The Scripps Research Institute Molecular Screening Center
# GPR151 ag = human GPR151 activation; AID 1508602; activation, % at 11.2 µM; PathHunter beta-arrestin GPR151 cells, luminescence; 1% of 650,000 active; in the data active = activation above about 4.9%;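 also: 0% = median of compound wells and 100% = cells with positive control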
# TEAD-YAP block = TEAD-YAP interaction inhibition. HEK-TIYL cells, TEAD-Gal4/YAP UAS-luciferase luminescence. inhibition, % at 9.12 µM. 1.4% of 640,000 active. AID 1259422; in the data active = inhibition above about 32%;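 also: 0% = median of test compound wells and 100% = reference inhibitor wells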
# FBW7 activator = activators of human E3 ligase FBW7; Q969H0; AlphaScreen FBW7–phospho-cyclin E peptide binding, activator screen; normalized activity (activation), % at 26.1 µM; 0.13% of 650,000 active; AID 1259310; in the data active = normalized activity above about 1.9%;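 also: purified mutant Fbw7 with reduced substrate affinity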
# MITF primary = blocks human microphthalmia-associated transcription factor; O75030; 0.91% of 650,000 active; AID 1259374; AlphaScreen MITF homodimerization, bead proximity signal; inhibition, % at 2.6 µM; in the data active = inhibition above about 50%;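 also: 0% = vehicle wells with protein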
# Target sequence (O75030 whole entry, looked up): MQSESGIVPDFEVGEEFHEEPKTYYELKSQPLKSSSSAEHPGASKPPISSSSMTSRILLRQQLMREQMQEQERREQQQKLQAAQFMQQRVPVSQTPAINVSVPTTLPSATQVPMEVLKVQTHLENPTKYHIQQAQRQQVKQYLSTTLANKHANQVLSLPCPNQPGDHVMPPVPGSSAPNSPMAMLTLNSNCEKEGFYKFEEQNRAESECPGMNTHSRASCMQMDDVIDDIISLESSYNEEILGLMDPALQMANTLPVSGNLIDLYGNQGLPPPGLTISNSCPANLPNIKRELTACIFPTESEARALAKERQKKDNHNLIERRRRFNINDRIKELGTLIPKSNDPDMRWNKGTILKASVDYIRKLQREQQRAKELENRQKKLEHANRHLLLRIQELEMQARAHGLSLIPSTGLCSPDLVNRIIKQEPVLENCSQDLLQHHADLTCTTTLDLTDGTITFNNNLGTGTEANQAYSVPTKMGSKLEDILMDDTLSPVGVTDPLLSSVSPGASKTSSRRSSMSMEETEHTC
# Starred values were filed as active, the others as inactive. A selection: hits, their analogues and other compounds. The true share with any hit is near 3.4%.
SMILES,GPR151 ag,TEAD-YAP block,FBW7 activator,MITF primary
CCN(CC)c1nc(Nc2ccccc2)nc(Nc2cc(OC)c(OC)c(OC)c2)n1,0.0,-1.2,0.1,8.5
COc1cc(C(=O)Nc2nnc(Cc3ccccc3)s2)cc(OC)c1OC,-0.8,2.9,0.2,0.2
CCCCc1ccc(C(=O)Nc2cc3ccccc3oc2=O)cc1,0.9,54.7*,0.0,-1.4
COCCn1c(C)cc(/C=C2/C(=O)NC(=S)N(Cc3ccco3)C2=O)c1C,1.2,-1.0,-0.9,64.8*
Cc1cc(OCCOCCN2CCN(C)CC2)cc(C(C)C)c1,0.1,4.5,-0.2,31.7
Oc1c(C(c2ccc(Cl)cc2)N2CCOCC2)ccc2cccnc12 (configuration not stated),-0.4,77.5*,-0.1,-5.1
O=C(N/N=C/c1ccc([N+](=O)[O-])cc1)c1cccc(O)c1,-2.1,40.4*,0.4,12.4
O=C(CSc1nnc(-c2cccnc2)n1-c1ccccc1Cl)Nc1nccs1,-0.8,38.6*,0.0,4.8
O=C(CSc1nnnn1-c1cccc(F)c1)c1ccc2c(c1)OCCO2,1.1,78.2*,0.0,-8.6
COc1cccc(-c2nnc(-c3ccc(Br)o3)o2)c1,1.6,-21.7,-0.2,-16.9
Cc1ccc2nc(-c3cccc(Br)c3)cn2c1,-7.0,85.3*,0.1,30.4
CC(=O)c1cccc(NC(=O)C2CC(Cl)=CCC2C(=O)O)c1 (configuration not stated),0.0,-2.6,-0.3,2.4
OCCCNc1ccc2ncc(-c3ccc(Oc4ccccc4)cc3)n2n1,1.2,49.5*,0.1,9.7
CCCSc1nc2c(c(=O)n1Cc1ccco1)C1(CCCCC1)Cc1ccccc1-2,0.2,6.5,0.1,1.1
Cc1cccc(C)c1NC(=O)CC(=O)c1ccccc1,0.9,4.3,0.1,3.1
COc1ccc(-n2c(/C=C/N(C)C)c([N+](=O)[O-])c3ccc(O)c(COC(C)=O)c32)cc1,0.0,11.6,0.5,15.2
CCNc1nc(Nc2cc(OC)c(OC)c(OC)c2)c2ncn(Cc3ccc(C(F)(F)F)cc3)c2n1,1.4,52.2*,-0.1,5.2
COCCN=c1scc(-c2ccc3c(c2)NC(=O)CO3)n1/N=C/c1ccc([N+](=O)[O-])o1,0.9,23.9,-0.5,29.7
O=[N+]([O-])c1ccc2c(c1)C1C=CCC1C(c1ccc(S(=O)(=O)N3CCOCC3)cc1)N2 (configuration not stated),-0.5,41.6*,-0.1,4.8
CCCOc1ccc(OCCCNC(C)CC)cc1 (configuration not stated),0.5,7.8,0.0,23.2
C/C(=N\NC(=O)c1cc(-c2ccncc2)nc2ccccc12)c1ccc(-n2ccnc2)cc1,1.2,42.8*,-0.1,-11.4
CCCNc1nc(Nc2cc(OC)c(OC)c(OC)c2)nc2nc[nH]c12,0.5,39.1*,0.4,16.4
CCOCCCNC(=O)/C(C#N)=C/c1c(Oc2ccccc2C)nc2c(C)cccn2c1=O,-0.1,32.4*,0.0,3.8
COc1ccc(CNc2nc(C)c(-c3ccn(CCO)n3)s2)c(OC)c1OC,0.9,-12.5,-0.1,-1.5
Cc1c(NS(=O)(=O)c2ccc([N+](=O)[O-])cc2)c(=O)n(-c2ccccc2)n1C,0.4,-3.7,2.0*,13.1
SMILES,GPR151 ag,TEAD-YAP block,FBW7 activator,MITF primary
COC(=O)c1ccc(NC(=O)CSc2nc3ccc(NC(=O)CSc4nc5ccc(N)cc5s4)cc3s2)cc1,0.7,-9.8,0.0,-2.2
CC1(C)Cc2cccc(OCC(=O)NNC(=O)c3ccc(Cl)cc3)c2O1,1.7,2.0,-0.1,-2.6
CCC(=O)NC(c1ccc([N+](=O)[O-])cc1)c1ccc2cccnc2c1O (configuration not stated),0.2,85.0*,-0.2,-18.9
CC(=O)c1c(C)[nH]c(C(=O)Nc2nc(C)cs2)c1C,-2.0,54.2*,-0.1,-0.6
Brc1ccc(Nc2nc(-c3ccccn3)cs2)cc1,0.8,-28.4,0.4,21.3
N#CC(C#N)C(C#N)(C#N)C1CCC/C(=C\c2ccco2)C1=O (configuration not stated),1.9,-1.7,-0.7,80.8*
CNS(=O)(=O)c1cccc(C(=O)OCC(=O)c2cc3ccccc3o2)c1,0.7,-4.7,0.1,-9.0
O=C(c1ccc2c(c1)N(Cc1ccccc1)C(=O)CS2)N1CCOCC1,0.1,11.4,0.0,-0.2
COc1ccc(OC)c(S(=O)(=O)c2cc(OC)ccc2OC)c1,0.1,-1.1,0.2,4.8
COc1cc(/C=C/[N+](=O)[O-])ccc1OCc1cccc(C(=O)O)c1,1.7,77.2*,-0.5,56.3*
CCOc1ccc(-c2ncccc2O)cc1,0.3,-36.6,0.1,17.6
Cc1cc(C(=O)NNC(=O)C(O)(c2ccccc2)c2ccccc2)cs1,0.6,2.1,1.9*,3.6
CCOc1ccc2ccccc2c1/C=C1/C(=O)NC(=S)N(Cc2ccco2)C1=O,-0.8,-17.7,-1.0,76.5*
CCn1cc(C(=O)N2CCN(Cc3nc(-c4ccc(F)cc4)cs3)CC2)c(=O)c2ccc(C)nc21,-0.6,60.5*,0.5,10.2
Cc1nnc2n1NC(c1ccccc1)C(C(=O)Nc1ccc(F)c(Cl)c1)S2 (configuration not stated),-0.2,7.6,0.2,16.8
O=C(Nc1ccc(-c2ccc3nnc(-c4ccncc4)n3n2)cc1)c1ccc(Cl)cc1,1.6,8.0,0.4,7.5
COc1ccccc1N1CCN(c2ncnc3c2cnn3-c2ccc(C)cc2C)CC1,-0.1,58.5*,-0.2,5.0
O=C(Nc1ccc2c3c(cccc13)CC2)c1cc(I)ccc1Cl,-0.9,16.9,0.1,-12.6
O=C(N/N=C/c1cccc2cccnc12)c1ccc(Cl)cc1,-1.3,24.8,0.1,37.0
COc1ccc(-n2c(=S)[nH]c3cc(C(=O)Nc4cccc(C)c4)ccc3c2=O)c(OC)c1,1.7,47.8*,-0.1,7.8
Cc1ccnc(SCc2cc(=O)c(OC(=O)Cc3cccc4ccccc34)co2)n1,0.1,15.1,0.2,17.2
COC(=O)C1=CN(Cc2ccc(OC)cc2)C=C(C(=O)OC)C1c1cc(OC)c(OC)cc1OC,1.8,-16.4,0.1,-8.1
O=C(Nc1cccc(F)c1)c1cccc(C(=O)Nc2cccc(F)c2)n1,0.1,9.6,0.0,6.1
CSc1nc2sccn2c(=O)c1C(=O)NCC(F)(F)F,-0.6,4.0,0.1,20.2
COc1ccc(/C=C2\NC(=O)NC2=O)cc1OC,2.4,0.5,-0.2,-3.1
SMILES,GPR151 ag,TEAD-YAP block,FBW7 activator,MITF primary
O=C(Nc1cccnc1)c1cc2n(n1)C(C(F)(F)F)CC(c1ccc(Br)cc1)N2 (configuration not stated),-1.0,-5.4,-0.1,2.5
O=c1c2ccccc2nc2sc(Nc3ccc(Cl)cc3Cl)nn12,-1.6,4.5,0.1,1.7
O=C(CSc1ccccc1)N1CCN(c2nc3ccccc3s2)CC1,-7.4,37.5*,0.2,3.1
CCOCc1cc(CN2CCN(c3ccccc3)CC2)c(O)c2ncccc12,1.5,58.9*,-1.3,95.3*
Cc1ccc(S(=O)(=O)Nc2ccccc2C(=O)Nc2nc(-c3ccc(Br)s3)cs2)cc1,1.0,52.9*,0.0,-4.6
CCOC(=O)C1=C(C)OC(N)=C(C#N)C1c1cccs1 (configuration not stated),-1.7,-2.5,0.0,6.2
COc1ccccc1C(=O)Nc1c2c(nn1-c1ccccc1)CSC2,1.3,0.0,-0.1,4.8
CS(=O)(=O)Nc1cccc(-c2ccnc(Nc3ccc(-n4cncn4)cc3)n2)c1,1.8,90.5*,-0.2,12.2
O=C(CSc1nnc(-c2ccccn2)n1-c1ccccc1Cl)Nc1nccs1,-0.1,58.9*,0.0,-1.6
